# Results reported in the supplement of paper PMC11732987, “Enantioselective OTUD7B fragment discovery through chemoproteomics screening and high-throughput optimisation” (Communications Chemistry, 2025).
# A number with no mark means an inactive call.
# Key:
# Experiment in all cases: log2 ratio of Biotin-Ahx-Ub-VS probe labelling (fragment/DMSO); higher = less target engagement (more negative = stronger competition), active = hit call of the paper (q ≤ 0.05, log2 ratio ≤ -1)
# Conditions in all cases: compound concentration: 200 uM; treatment time: 3 h
# [1] = target: T1, USP19 (UniProt O94966)
# T1 sequence (whole entry): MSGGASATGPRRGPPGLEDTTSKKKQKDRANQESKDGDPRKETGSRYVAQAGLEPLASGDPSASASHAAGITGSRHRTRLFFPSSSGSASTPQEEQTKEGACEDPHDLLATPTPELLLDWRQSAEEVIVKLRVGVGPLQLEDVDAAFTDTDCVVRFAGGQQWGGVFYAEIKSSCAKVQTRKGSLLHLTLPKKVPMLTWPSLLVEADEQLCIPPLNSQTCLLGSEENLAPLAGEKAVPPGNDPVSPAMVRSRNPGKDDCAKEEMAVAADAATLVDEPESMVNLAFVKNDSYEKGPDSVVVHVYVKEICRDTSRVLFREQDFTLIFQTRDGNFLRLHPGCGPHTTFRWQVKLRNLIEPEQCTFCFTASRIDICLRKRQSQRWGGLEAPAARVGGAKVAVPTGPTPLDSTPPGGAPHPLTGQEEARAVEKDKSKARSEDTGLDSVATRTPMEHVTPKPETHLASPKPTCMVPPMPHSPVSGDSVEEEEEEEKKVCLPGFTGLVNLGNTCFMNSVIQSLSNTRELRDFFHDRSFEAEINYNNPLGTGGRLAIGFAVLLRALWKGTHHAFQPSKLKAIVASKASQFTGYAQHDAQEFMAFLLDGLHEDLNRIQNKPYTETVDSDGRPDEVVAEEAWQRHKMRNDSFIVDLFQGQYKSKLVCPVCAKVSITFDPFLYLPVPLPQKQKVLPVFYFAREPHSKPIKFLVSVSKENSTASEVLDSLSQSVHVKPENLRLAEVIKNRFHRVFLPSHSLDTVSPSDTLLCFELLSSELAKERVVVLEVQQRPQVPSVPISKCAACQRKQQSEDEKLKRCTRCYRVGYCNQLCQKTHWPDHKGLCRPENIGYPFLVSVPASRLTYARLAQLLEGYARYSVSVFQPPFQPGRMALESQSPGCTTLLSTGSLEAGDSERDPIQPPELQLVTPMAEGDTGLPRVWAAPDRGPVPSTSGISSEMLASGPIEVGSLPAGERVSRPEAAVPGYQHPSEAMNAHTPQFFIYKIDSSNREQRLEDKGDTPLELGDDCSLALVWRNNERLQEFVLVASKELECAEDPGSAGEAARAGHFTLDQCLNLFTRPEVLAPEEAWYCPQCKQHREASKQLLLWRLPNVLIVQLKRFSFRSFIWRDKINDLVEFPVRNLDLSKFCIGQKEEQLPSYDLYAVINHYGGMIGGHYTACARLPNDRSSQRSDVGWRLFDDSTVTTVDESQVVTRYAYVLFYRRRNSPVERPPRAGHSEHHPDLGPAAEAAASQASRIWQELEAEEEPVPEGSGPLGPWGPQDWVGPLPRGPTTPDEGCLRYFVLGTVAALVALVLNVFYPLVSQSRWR
# Method in brief: (§1)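 Triplicate samples of HEK293T lysate, 495 µg each, received fragment at 200 µM or vehicle for 3 h, followed by Biotin-Ahx-Ub-VS (0.5 µM final) for 1 h. After NeutrAvidin enrichment of labelled DUBs and LysC/trypsin digestion, peptides were run by diaPASEF LC-MS/MS. The values are average log2 fragment/vehicle ratios from global-median-normalised Spectronaut label-free quantities, tested by unpaired t-test on proteins having ≥2 unique peptides.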
# [2] = target: USP24 (UniProt Q9UPU5)
# Method in brief: as §1
# [3] = target: T2, USP25 (UniProt Q9UHP3)
# T2 sequence (whole entry): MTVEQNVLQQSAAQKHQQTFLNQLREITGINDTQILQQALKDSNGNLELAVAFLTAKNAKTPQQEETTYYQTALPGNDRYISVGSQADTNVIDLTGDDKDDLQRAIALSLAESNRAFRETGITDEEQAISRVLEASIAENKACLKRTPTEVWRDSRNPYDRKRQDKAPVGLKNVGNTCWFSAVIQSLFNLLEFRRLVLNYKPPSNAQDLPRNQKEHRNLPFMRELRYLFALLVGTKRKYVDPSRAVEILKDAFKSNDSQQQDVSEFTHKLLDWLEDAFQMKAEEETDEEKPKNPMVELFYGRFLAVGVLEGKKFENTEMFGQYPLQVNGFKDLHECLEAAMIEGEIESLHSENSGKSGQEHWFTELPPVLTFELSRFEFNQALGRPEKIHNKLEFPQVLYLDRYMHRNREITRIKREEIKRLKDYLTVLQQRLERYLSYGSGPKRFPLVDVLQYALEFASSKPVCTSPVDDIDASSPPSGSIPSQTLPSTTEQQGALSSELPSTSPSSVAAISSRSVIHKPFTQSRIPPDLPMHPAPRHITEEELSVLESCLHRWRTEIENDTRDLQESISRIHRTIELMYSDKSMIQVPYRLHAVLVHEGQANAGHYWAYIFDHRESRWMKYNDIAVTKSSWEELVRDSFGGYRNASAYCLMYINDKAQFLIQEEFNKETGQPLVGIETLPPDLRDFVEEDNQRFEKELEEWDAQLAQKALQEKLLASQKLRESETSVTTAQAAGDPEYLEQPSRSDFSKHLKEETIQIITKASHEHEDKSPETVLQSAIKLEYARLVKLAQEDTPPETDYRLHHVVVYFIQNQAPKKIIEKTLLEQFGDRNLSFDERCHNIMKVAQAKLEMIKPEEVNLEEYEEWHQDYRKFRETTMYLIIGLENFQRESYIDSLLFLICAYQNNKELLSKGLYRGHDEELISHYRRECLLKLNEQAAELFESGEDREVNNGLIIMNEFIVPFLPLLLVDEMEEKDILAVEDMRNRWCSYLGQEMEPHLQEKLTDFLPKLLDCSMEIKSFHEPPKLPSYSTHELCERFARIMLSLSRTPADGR
# Method in brief: as §1
# [4] = target: T3, USP28 (UniProt Q96RU2)
# T3 sequence (whole entry): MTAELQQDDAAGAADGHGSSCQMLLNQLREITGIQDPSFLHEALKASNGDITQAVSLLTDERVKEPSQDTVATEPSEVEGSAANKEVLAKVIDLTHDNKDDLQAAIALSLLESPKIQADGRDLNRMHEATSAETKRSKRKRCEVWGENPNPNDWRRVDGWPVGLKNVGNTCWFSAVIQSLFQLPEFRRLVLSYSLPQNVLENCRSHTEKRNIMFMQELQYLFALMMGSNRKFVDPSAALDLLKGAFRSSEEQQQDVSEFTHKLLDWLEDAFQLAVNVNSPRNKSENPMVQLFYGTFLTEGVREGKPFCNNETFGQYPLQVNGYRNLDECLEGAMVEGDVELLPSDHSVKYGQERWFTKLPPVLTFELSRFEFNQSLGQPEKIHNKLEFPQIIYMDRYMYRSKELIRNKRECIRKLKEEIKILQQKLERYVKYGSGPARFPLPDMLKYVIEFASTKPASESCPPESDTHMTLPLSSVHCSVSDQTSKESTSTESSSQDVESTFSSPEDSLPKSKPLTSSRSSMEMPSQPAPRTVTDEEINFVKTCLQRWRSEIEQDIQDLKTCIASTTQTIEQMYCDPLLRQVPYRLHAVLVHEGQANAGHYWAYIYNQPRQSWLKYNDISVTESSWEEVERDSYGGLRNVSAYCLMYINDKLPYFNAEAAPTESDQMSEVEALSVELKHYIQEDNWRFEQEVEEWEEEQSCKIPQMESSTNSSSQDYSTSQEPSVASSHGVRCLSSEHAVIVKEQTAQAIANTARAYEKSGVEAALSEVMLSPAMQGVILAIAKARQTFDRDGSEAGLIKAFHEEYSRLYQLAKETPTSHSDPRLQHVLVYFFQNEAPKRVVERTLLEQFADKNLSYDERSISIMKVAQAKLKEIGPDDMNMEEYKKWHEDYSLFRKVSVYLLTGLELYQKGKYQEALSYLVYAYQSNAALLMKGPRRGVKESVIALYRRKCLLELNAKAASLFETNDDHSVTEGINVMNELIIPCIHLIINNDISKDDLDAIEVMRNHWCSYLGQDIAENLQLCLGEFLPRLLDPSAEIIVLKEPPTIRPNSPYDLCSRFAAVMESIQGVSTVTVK
# Method in brief: as §1
# USP24, sequence (Q9UPU5 whole entry): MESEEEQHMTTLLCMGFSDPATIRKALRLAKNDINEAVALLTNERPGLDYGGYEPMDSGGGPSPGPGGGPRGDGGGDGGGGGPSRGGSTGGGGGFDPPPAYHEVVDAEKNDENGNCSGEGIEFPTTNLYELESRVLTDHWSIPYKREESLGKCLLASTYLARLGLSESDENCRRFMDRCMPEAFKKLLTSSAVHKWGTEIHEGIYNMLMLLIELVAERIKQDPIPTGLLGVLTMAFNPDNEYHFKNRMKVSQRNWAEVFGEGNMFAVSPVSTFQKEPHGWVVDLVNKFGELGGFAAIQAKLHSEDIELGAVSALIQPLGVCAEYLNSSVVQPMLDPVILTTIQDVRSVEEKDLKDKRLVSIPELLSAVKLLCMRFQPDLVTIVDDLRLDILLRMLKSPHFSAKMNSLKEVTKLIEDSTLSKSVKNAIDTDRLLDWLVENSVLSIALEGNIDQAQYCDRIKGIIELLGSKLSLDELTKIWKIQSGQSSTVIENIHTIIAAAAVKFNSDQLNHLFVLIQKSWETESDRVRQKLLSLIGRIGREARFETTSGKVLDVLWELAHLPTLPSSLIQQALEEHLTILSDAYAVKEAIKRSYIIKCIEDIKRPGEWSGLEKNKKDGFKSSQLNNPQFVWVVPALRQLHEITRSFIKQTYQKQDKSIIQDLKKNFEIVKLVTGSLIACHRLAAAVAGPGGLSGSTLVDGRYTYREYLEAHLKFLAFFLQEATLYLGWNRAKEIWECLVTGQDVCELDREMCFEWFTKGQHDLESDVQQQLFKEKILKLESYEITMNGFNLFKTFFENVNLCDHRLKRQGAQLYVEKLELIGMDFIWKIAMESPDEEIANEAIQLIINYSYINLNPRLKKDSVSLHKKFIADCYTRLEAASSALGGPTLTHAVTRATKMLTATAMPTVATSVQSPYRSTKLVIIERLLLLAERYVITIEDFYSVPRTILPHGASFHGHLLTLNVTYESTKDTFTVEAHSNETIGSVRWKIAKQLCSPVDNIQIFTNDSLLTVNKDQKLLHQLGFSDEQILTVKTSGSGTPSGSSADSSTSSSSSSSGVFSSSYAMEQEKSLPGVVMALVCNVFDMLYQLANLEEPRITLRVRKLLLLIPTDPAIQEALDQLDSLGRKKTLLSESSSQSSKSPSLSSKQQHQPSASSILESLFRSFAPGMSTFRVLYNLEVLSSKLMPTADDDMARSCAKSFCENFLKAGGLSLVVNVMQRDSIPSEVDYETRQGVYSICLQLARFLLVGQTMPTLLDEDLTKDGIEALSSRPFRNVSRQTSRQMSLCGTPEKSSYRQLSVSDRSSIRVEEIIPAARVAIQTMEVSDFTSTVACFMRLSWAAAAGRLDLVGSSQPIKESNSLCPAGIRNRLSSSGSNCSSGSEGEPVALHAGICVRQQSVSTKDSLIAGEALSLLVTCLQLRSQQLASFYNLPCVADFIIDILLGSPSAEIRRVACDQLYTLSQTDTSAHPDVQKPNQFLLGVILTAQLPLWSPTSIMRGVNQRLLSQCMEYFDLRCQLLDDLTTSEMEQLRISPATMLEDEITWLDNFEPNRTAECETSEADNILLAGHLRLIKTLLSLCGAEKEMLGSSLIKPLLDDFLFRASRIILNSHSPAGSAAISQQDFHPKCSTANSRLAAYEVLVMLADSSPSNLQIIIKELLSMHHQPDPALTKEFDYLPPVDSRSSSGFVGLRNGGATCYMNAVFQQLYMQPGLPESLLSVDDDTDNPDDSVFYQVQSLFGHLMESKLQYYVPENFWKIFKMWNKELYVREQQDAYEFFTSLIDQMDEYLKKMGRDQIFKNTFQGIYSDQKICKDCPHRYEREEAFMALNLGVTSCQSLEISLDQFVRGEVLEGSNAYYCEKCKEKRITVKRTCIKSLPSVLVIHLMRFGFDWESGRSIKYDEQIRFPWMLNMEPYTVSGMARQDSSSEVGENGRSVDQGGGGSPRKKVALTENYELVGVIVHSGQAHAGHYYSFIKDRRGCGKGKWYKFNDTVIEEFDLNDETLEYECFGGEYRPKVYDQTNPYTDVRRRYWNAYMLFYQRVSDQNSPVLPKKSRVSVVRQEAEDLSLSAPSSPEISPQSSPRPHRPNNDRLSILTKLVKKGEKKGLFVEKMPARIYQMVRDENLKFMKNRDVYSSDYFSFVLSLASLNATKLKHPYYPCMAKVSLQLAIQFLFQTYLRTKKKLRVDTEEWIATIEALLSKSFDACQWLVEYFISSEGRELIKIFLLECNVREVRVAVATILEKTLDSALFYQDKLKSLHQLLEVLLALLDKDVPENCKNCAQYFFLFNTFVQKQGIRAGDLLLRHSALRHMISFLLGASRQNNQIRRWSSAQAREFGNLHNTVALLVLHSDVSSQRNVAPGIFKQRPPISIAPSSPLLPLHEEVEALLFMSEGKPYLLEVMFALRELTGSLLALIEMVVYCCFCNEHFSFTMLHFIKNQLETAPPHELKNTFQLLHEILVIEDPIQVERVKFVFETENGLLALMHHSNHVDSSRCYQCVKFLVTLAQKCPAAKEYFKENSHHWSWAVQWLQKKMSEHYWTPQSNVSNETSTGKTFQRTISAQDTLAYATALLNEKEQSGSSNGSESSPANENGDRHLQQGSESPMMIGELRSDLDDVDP
structure (smiles),measurement,setting,value
CCC1c2ccsc2CCN1C(=O)CCl (centres undefined),log2 ratio of Biotin-Ahx-Ub-VS probe labelling,[1],-0.544
same,log2 ratio of Biotin-Ahx-Ub-VS probe labelling,[2],-1.31 (active)
same,log2 ratio of Biotin-Ahx-Ub-VS probe labelling,[3],-0.177
same,log2 ratio of Biotin-Ahx-Ub-VS probe labelling,[4],-0.461
